40 compounds from the supplement of paper PMC10941209 can be followed below.

In this assay the test system is HFF. Kind of assay: cell viability relative to DMSO control; higher = less cytotoxic. The following applies: 1 µM; 72 h. Here is the method: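 Single-dose cytotoxicity screen of the MMV Pandemic Response Box at 1 uM on human foreskin fibroblasts (HFF), 72 h at 37 C. Viability measured by MTT (OD 550 nm) and normalised to the DMSO control (% survival).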
The cell viability is a per cent measure of how many cells are alive, often set against a control. In turn, `Nc1nc(-c2ccccc2)nc2[nH]nc(Nc3ccc(C(F)(F)F)cc3)c12` yielded a cell viability of 64.3%.

Compound `Clc1ccc(Cn2c(CN3CCCC3)nc3ccccc32)cc1` showed a cell viability of 67.7%.

As to `Nc1nc2c(ncn2COC(CO)CO)c(=O)[nH]1`, the cell viability came to 68.6%. On to `COc1ccc2c(c1OC)C(=O)OC2C1c2c(cc3c(c2OC)OCO3)CCN1C` (stereo not given), for which the cell viability is 74.8%. The compound `CCc1cc(O)c(Oc2ccc(C(N)=O)cc2F)cc1F` yielded a cell viability of 67.9%. The figure for `CC(C)n1cnc2c(NCc3ccccc3)nc(NCc3ccccc3)nc21` is 65.3%. In the case of `C=CCN(C(=O)OCc1ccc([N+](=O)[O-])cc1)C1CCN(CC[C@](C)(CN(C)S(=O)(=O)c2ccccc2)c2ccccc2)CC1`, the cell viability was determined as 69.6%. The value for `Cc1ccc(NC(=O)c2cc(Cl)ccc2O)cc1` was 65.7%; that for `O=C(Nc1nnc(-c2ccc(Cl)cc2)o1)c1nc2ccccc2s1` was 65.8%. The figure for `O=C(c1ccc(F)cc1)N1CCN2C(=O)c3ccccc3C12c1ccccc1` (stereo not given) is 63.3%. Consider `C[C@@H](NC(=O)c1ccccc1-c1ccccc1)B(O)O`, for which the cell viability turned out to be 59.6%. Regarding `O=C1NC(=S)N/C1=C\c1cc(Br)cc(Br)c1O`, the cell viability stood at 72.6%. The figure for `Nc1ccc2oc(=O)ccc2c1I` is 69.6%; for `O=C(NCc1ccc2c3c(cccc13)C(=O)N2)c1cccs1` it is 62.2%. In turn, `O=C1CCC(N2C(=O)c3ccccc3C2=O)C(=O)N1` (stereo not given) returned a cell viability of 59%. `CSC[C@H]1CN(Cc2c[nH]c3c(N)ncnc23)C[C@@H]1O` gave a cell viability of 61.5%. The value for `CC1(C)CC(NC(=O)C(=O)Nc2ccc(Cl)cc2)CC(C)(C)N1` was 69.1%. The figure for `O=C1c2cccc3cccc(c23)C(=O)N1CC1CO1` (stereo not given) is 63.8%; for `COc1c(F)c(F)cc2c(=O)c(C(=O)O)cn(C3CC3)c12` it is 69.4%; for `CCN(CC)CCn1c(=N)n(CC(O)COc2ccc(Cl)cc2Cl)c2ccccc21` (stereo not given) it is 60.7%.

Turning to `O=C(NCc1ccc(F)cc1)c1c(O)c2ncccc2[nH]c1=O`, the cell viability was determined as 50.8%.

With `NNC(=O)c1ccncc1`, the cell viability amounted to 62.8%. In turn, `Cc1cc(NS(=O)(=O)c2ccc(-c3ccc(F)cc3F)cc2)no1` gave a cell viability of 69.4%. The compound `CC(=O)Nc1cc(NS(=O)(=O)c2ccc(Cl)cc2)cc2c(Cl)[nH]nc12` came in with a cell viability of 67.2%. The value for `CCOc1noc2cc(OCCC3CCN(c4ccc(C)nn4)CC3)ccc12` was 53%; that for `Cc1oncc1C(=O)Nc1ccc(C(F)(F)F)cc1` was 65.7%. The figure for `Nc1ccc(-c2nc3cc(C(F)(F)F)ccc3n2C23CC4CC(CC(C4)C2)C3)cc1` is 66.3%.

Compound `C[C@@H](O)[C@H](N)C(=O)NS(=O)(=O)c1cccc(-c2ccc3[nH]ncc3c2)c1` registered a cell viability of 63.3%.

On to `CC(C)=CCC/C(C)=C/CNCCNC1C2CC3CC(C2)CC1C3` (stereo not given), for which the cell viability came to 80.2%. The value for `O=C(c1cc(O)nc2ccccc12)N1CCN(c2ccccc2)CC1` was 67%. `CC(=O)N[C@H](C)C(=O)N[C@H](Cc1ccccc1)C(=O)O`: the cell viability is 61.1%.

`Cc1ccc(S(=O)(=O)Nc2cccc3cccnc23)cc1`: the cell viability amounted to 84.2%. The value for `NC1C2CC3CC(C2)CC1C3` (stereo not given) was 66.1%; that for `CCCC1(C2CC2)c2cc(Cl)ccc2NC(=O)N1C` (stereo not given) was 62.3%; that for `CCCCN1C[C@H](O)[C@@H](O)[C@H](O)[C@H]1CO` was 63.2%. The compound `COc1c(NC(=O)[C@H]2CC[C@@H](COc3ccc([N+](=O)[O-])cc3)CC2)c(F)cc2c(=O)c(C(=O)O)cn(C3CC3)c12` had a cell viability of 62.8%. The value for `Oc1ccc2[nH]c(-c3ccccc3)nc2c1` was 69.2%. The figure for `OCCC#Cc1nc(-c2ccc(F)cc2)c(-c2ccncc2)n1CCCc1ccccc1` is 81.7%; for `O=S(=O)(Nc1ccc(O)cc1)c1cccc2cccnc12` it is 66.5%. The compound `O=c1cc(OCc2ccccc2)ccn1Cc1ccccc1` registered a cell viability of 68.5%.
